This passage reports outcome results from PubChem BioAssay AID720549 (National Center for Advancing Translational Sciences (NCATS), 2013).

The target in this assay is RecQ-like DNA helicase BLM (Homo sapiens) (UniProt P54132). Briefly: qHTS for Inhibitors of Bloom's syndrome helicase (BLM): Helicase ATPase Orthogonal Confirmatory Assay for SAR. The settings on record: purified BLM helicase ATPase activity assay; series mostly up to 57.1 µM. From the text:
Human RecQ DNA helicases participate in maintenance of genome stability and DNA repair. While other types of helicases have been explored as targets for drug development, members of the RecQ family have remained less well characterized. Mutations of the Bloom helicase gene have been associated with the rare human genetic disease called Bloom syndrome. […] Moreover, identified inhibitors can be used in cells and animal models to examine the consequences of inhibition on the survival of cancer cells where it has been shown that BLM plays an important role.
A fluorescence-based, biochemical assay in 1536 well format was developed to evaluate inhibition of BLM DNA unwinding activity. This assay was used to screen the MLPCN library. […] This luminescence assay employs a purified BLM enzyme and a single stranded BLM oligo substrate ([…]). For this assay increase in luminescence signal is greater than or equal to 700 RLU. […]
Three microliter of reaction buffer (25mM Tris-HCl pH 8.0, 50mM NaCl, 2mM MgCl2, 1mM DTT, and 0.01% Tween- 20, and 2nM BLM enzyme) was dispensed into a 1536-well assay plates (Greiner, solid white medium-binding) via Aurora Discovery BioRAPTR Flying Reagent Dispenser (FRD). […] After 30 min at room temperature, the luminescence signal was detected using the ViewLux CCD imager. […]

Results filed as inconclusive are left out. Activity calls are given as the source filed them. Calls come from the whole dose curve; as a rule, active = well fitted inhibition curve with a large enough effect; inconclusive = small, poorly fitted or top-dose-only effect; inactive = flat fitted curve, though single readings scatter.

RecQ-like DNA helicase BLM (Homo sapiens), sequence (P54132 whole entry, looked up): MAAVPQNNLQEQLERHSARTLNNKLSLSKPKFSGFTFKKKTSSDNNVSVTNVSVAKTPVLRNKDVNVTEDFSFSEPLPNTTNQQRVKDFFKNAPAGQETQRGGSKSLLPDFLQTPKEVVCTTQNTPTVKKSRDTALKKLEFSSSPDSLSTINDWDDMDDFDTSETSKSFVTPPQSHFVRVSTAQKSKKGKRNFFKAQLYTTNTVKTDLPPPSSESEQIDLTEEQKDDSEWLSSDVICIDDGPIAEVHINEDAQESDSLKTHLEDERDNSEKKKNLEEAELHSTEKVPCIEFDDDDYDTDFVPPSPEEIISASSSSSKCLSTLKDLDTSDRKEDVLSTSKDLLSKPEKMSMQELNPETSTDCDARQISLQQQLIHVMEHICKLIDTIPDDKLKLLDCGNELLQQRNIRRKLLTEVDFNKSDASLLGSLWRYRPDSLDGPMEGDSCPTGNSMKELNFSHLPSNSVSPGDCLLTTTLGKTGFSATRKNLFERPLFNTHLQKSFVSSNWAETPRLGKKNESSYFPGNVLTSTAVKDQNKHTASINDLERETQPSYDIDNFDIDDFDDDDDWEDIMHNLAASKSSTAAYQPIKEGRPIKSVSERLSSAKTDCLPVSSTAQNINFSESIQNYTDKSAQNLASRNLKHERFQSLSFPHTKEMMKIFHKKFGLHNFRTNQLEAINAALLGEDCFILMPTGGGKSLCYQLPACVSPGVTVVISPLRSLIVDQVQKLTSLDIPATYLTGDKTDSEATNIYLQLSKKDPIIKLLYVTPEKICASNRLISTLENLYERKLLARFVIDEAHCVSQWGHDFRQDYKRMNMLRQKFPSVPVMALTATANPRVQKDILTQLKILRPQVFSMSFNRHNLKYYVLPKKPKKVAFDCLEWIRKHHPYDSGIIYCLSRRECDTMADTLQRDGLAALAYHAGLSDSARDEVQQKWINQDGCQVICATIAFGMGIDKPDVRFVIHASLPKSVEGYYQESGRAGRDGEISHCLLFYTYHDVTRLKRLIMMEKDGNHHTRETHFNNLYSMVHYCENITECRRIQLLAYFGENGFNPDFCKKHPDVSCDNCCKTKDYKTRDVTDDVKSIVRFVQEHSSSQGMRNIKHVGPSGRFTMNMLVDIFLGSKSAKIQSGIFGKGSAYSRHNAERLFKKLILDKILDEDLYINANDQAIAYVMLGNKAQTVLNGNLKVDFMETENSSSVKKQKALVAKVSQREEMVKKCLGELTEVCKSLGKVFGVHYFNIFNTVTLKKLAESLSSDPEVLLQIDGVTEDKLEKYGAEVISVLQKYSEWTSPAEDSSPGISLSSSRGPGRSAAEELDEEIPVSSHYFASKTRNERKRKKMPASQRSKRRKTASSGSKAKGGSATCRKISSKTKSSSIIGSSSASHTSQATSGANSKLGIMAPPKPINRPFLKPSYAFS

Take `N#Cc1ccc(NC(=O)Nc2nnc(-c3ccncc3)s2)cc1C(F)(F)F`: the outcome was inactive.
